# Data as given in PubChem BioAssay (EPA / NIEHS).
# Results filed as inconclusive are left out. Calls of active or inactive are those of the source. How the source made its calls: active means hit-call score of the fitted dose curve at least 0.9, where 1 is the maximum; inconclusive means response in the unintended direction; inactive means score below 0.9.
# Target: Sodium channel protein type 1 subunit alpha (Rattus norvegicus) (UniProt P04774)
# Assay: NVS_IC_rNaCh_site2: NovaScreen (NVS) Ion Channel Assay for rat Sodium Channel, Site 2 (NaCh) (AID 2283322);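 further: hit means loss of radioligand binding signal relative to DMSO so AC50 marks displacement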
# Outline: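 Membranes: rat forebrain. Format: competitive radioligand displacement, filter separation, scintillation readout, 1 h exposure. Primary screen in duplicate at 25 uM; actives retested in concentration series.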
Compound,AC50,outcome
CCOC(=O)c1ccc(C2CCC(NC[C@H](O)COc3ccc(O)c(NS(C)(=O)=O)c3)CC2)cc1 (stereo partly drawn),3.33 µM (active),–
CCOC(=O)COc1ccc2c(c1)CC(NCC(O)c1cccc(Cl)c1)CC2 (stereo not drawn),6.7 µM (active),–
CCCN(C1CCN(C(=O)C2CCNCC2)CC1)[C@@H]1CCc2ccc(OC)cc2C1,7.66 µM (active),–
CCc1cc(SCc2sc(-c3ccc(C(F)(F)F)cc3)nc2CN2CCN(c3ccc(OC)cc3)CC2)ccc1OCC(=O)O,25 µM (active),–
CC(C)CC(C)(O)C#CC(C)(O)CC(C)C (stereo not drawn),–,inactive
O=c1[nH]c2ccc(S(=O)CCN3CCC(Cc4ccc(F)cc4)CC3)cc2o1 (stereo not drawn),6.76 µM (active),–
Cc1[nH]cnc1C[C@H]1CCc2c(C)c3ccccc3n2C1=O,10.4 µM (active),–
COc1ccc(-n2nc(C(F)F)cc2-c2ccc(S(C)=O)cc2)cc1 (stereo not drawn),–,inactive
CC[C@H]1CC[C@H](NCc2cc3c(cc2OC)[C@H]2C[C@H]2C(=O)N3C)[C@H](c2ccccc2)N1,0.163 µM (active),–
O=P(OC(CCl)CCl)(OC(CCl)CCl)OC(CCl)CCl,–,inactive
CCn1nc(Cc2ccccc2)cc1C1CCN(C[C@H]2C[C@H](N(C)[C@@H](C(=O)O)C(C)C)C[C@@H]2c2cccc(F)c2)CC1,17.4 µM (active),–
CNS(=O)(=O)c1cc(C(=O)N2CCC(CCN3C4CCC3CC(n3c(C)nc5ccccc53)C4)(c3cccc(F)c3)CC2)c(Cl)cc1F (stereo not drawn),13.1 µM (active),–
Nc1ccc(Nc2ccccc2)cc1,5.39 µM (active),–
CCCCCCc1ccc(O)cc1O,–,inactive
O=C(O)CC(O)C(=O)O (stereo not drawn),–,inactive
CCOc1cccc(-n2cc(C(=O)N3CCN(c4cc(C(=O)O)c5ccccc5c4)CC3)nc2-c2ccc(C)cc2)c1,7.07 µM (active),–
COc1cccc(-c2ccc(/C=C\CN3CCCCCC3)cc2Cl)c1,1.33 µM (active),–
CCN(C(=O)c1cc(C)cc(OC[C@H](C)Nc2ccncc2)c1)C(C)C,10.1 µM (active),–
CCCCC(CC)COC(=O)CCCCCCCCC(=O)OCC(CC)CCCC (stereo not drawn),–,inactive
COCCOc1cc2cc(C(=O)NC3CCN(C(C)C)CC3)n(CC(=O)Nc3ccc(Cl)cn3)c2cn1,25.8 µM (active),–

# Target: rat Glutamate, AMPA Site (AMPA), Gria1 (gene 50592) (UniProt P19490)
# Assay: NVS_LGIC_rAMPA: NovaScreen (NVS) Ligand-Gated Ion Channel Assay for rat Glutamate, AMPA Site (AMPA) (AID 2283324)
# Outline: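 Rat forebrain membranes; radioligand binding read 1 h after dosing by filtration and scintillation counting. Duplicate single-point screen at 25 uM, then concentration-response to 50 uM for threshold hits (e.g. 30% inhibition); loss of signal vs DMSO.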
# Chain of rat Glutamate, AMPA Site (AMPA), Gria1 (gene 50592) (P19490 whole entry, looked up): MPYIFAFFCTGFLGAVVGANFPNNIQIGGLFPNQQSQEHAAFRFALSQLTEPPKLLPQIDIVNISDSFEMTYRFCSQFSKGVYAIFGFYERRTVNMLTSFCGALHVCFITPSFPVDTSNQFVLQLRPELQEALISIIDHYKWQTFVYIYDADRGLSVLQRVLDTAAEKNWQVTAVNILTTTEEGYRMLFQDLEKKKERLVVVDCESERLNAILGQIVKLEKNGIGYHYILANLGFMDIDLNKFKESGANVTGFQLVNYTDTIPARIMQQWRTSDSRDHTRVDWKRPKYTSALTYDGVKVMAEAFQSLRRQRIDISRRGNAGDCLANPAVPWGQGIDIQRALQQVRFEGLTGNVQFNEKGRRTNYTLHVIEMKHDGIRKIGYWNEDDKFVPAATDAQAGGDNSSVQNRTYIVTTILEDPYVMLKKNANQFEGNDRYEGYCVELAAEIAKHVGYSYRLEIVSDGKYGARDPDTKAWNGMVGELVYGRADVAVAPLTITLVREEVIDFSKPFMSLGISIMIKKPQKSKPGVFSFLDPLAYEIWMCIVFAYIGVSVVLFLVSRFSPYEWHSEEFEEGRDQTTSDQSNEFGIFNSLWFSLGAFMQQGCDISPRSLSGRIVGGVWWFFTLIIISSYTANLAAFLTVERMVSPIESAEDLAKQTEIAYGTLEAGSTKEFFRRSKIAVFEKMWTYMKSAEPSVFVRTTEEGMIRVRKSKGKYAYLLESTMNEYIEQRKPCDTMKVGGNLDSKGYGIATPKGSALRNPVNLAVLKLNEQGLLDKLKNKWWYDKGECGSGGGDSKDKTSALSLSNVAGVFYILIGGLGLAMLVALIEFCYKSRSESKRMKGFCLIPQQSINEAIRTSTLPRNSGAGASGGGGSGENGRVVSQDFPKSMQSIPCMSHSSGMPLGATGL
Compound,outcome,AC50
CC(=O)OCCC(C)C,inactive,–
CC1=CC(=O)CC(C)(C)C1,inactive,–
O=C(O)CC(O)C(=O)O (stereo not drawn),inactive,–
CC(C)=CCCC(C)=CC=O,inactive,–
O=C(OC[C@H]1O[C@@H](OC(=O)c2cc(O)c(O)c(OC(=O)c3cc(O)c(O)c(O)c3)c2)[C@H](OC(=O)c2cc(O)c(O)c(OC(=O)c3cc(O)c(O)c(O)c3)c2)[C@@H](OC(=O)c2cc(O)c(O)c(OC(=O)c3cc(O)c(O)c(O)c3)c2)[C@@H]1OC(=O)c1cc(O)c(O)c(OC(=O)c2cc(O)c(O)c(O)c2)c1)c1cc(O)c(O)c(OC(=O)c2cc(O)c(O)c(O)c2)c1,–,9.44 µM (active)
CNCc1ccc(NC(=O)c2c[nH]c3c2C(=O)CCC3)cc1,inactive,–
Cn1c(=O)cc(Oc2ccc(F)cc2F)c2cnc(NCC(C)(C)O)nc21,inactive,–

# Target: human Serotonin, 5-Hydroxytryptamine Receptor 3 (5HT3), HTR3A (gene 3359) (UniProt P46098)
# Assay: NVS_LGIC_h5HT3: NovaScreen (NVS) Ligand-Gated Ion Channel Assay for human Serotonin, 5-Hydroxytryptamine Receptor 3 (5HT3) (AID 2283325)
# Outline: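 Radioligand displacement binding to human 5-HT3 from HEK293 membranes, read by filter-based scintillation counting after 1 h. Screen at 25 uM in duplicate; chemicals passing threshold were retested in concentration-response up to 50 uM.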
# Chain of human Serotonin, 5-Hydroxytryptamine Receptor 3 (5HT3), HTR3A (gene 3359) (P46098 whole entry, looked up): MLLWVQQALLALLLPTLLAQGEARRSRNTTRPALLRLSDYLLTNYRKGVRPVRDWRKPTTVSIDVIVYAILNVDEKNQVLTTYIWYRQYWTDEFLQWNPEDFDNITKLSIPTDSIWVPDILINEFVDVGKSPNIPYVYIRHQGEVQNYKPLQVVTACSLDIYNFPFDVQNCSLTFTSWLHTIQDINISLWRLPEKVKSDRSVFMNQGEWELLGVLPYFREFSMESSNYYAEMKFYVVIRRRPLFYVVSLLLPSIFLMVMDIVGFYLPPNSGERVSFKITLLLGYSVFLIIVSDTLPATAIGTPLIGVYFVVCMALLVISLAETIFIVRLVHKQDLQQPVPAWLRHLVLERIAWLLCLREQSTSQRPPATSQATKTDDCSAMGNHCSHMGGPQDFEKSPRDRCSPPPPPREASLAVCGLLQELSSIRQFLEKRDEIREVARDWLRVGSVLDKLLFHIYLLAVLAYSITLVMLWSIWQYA
Compound,AC50,outcome
Cc1[nH]cnc1C[C@H]1CCc2c(C)c3ccccc3n2C1=O,2.04 nM (active),–
COc1cccc(-c2ccc(/C=C\CN3CCCCCC3)cc2Cl)c1,–,inactive
CC(C)=CCC/C(C)=C\CO,–,inactive
C=CCCCCCCCCC(=O)O,–,inactive

# Target: rat Gamma-Aminobutyric Acid Type A Receptor, Non-Selective (GABAR-NonSelective), Gabra1 (gene 29705) (UniProt P62813)
# Assay: NVS_LGIC_rGABAR_NonSelective: NovaScreen (NVS) Ligand-Gated Ion Channel Assay for rat Gamma-Aminobutyric Acid Type A Receptor, Non-Selective (GABAR-NonSelective) (AID 2283326)
# Outline: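 Radioligand displacement on rat whole-brain extract, 1 h, filter scintillation readout; signal loss fitted versus DMSO. Primary screen in duplicate at 25 uM; hits (e.g. ≥30% inhibition) retested in concentration-response up to 50 uM.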
# Chain of rat Gamma-Aminobutyric Acid Type A Receptor, Non-Selective (GABAR-NonSelective), Gabra1 (gene 29705) (P62813 whole entry, looked up): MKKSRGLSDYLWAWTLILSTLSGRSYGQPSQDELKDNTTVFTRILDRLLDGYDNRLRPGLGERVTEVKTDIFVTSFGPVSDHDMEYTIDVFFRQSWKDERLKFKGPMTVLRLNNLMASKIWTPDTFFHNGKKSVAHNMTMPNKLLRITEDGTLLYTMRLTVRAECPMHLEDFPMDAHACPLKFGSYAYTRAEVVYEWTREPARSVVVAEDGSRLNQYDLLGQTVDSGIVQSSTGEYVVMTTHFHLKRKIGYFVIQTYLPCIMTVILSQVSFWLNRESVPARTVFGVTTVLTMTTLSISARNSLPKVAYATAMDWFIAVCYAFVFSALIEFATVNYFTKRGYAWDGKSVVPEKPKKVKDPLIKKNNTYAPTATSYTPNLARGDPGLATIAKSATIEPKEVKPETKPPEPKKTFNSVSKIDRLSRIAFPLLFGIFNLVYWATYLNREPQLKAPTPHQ
Compound,AC50,outcome
CCOC(=O)c1ccc(C2CCC(NC[C@H](O)COc3ccc(O)c(NS(C)(=O)=O)c3)CC2)cc1 (stereo partly drawn),4.64 µM (active),–
COc1cccc(-c2ccc(/C=C\CN3CCCCCC3)cc2Cl)c1,–,inactive
CCN(C(=O)c1cc(C)cc(OC[C@H](C)Nc2ccncc2)c1)C(C)C,1.13 µM (active),–
CNCc1ccc(NC(=O)c2c[nH]c3c2C(=O)CCC3)cc1,–,inactive
COCCOc1cc2cc(C(=O)NC3CCN(C(C)C)CC3)n(CC(=O)Nc3ccc(Cl)cn3)c2cn1,–,inactive

# Target: rat Glutamate, NMDA Agonist Site (GluNMDA), Grin1 (gene 24408) (UniProt P35439)
# Assay: NVS_LGIC_rGluNMDA_Agonist: NovaScreen (NVS) Ligand-Gated Ion Channel Assay for rat Glutamate, NMDA Agonist Site (GluNMDA) (AID 2283327)
# Outline: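 Rat forebrain membranes, radioligand binding in the agonist-site protocol; 1 h after dosing; filter-based scintillation counting. Single-concentration duplicate screen at 25 uM, then concentration-response up to 50 uM for actives; gain-of-signal vs DMSO.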
Compound,outcome,AC50
O=c1[nH]c2ccc(S(=O)CCN3CCC(Cc4ccc(F)cc4)CC3)cc2o1 (stereo not drawn),inactive,–
COc1ccc(-n2nc(C(F)F)cc2-c2ccc(S(C)=O)cc2)cc1 (stereo not drawn),inactive,–
Fc1ccccc1[C@@H](F)COC1CCC(Nc2ncnc3[nH]ncc23)CC1 (stereo partly drawn),–,616 nM (active)

# Target: rat Thyrotropin Releasing Hormone Receptor (TRH), Trhr (gene 25570) (UniProt Q01717)
# Assay: NVS_GPCR_rTRH: NovaScreen (NVS) G Protein-Coupled Receptor Assay for rat Thyrotropin Releasing Hormone Receptor (TRH) (AID 2283329);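 further: hit means lower bound tracer signal versus DMSO baseline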
# Procedure: NVS_GPCR_rTRH is a biochemical, single-readout assay that uses extracted gene-proteins from Rat forebrain membranes in a tissue-based cell-free assay. Measurements were taken 4 hours after chemical dosing in a 48-well plate.NVS_GPCR_rTRH is one of one assay component(s) measured or calculated from the NVS_GPCR_rTRH assay. It is designed to make measurements of radioligand binding, a form of binding reporter, as detected with scintillation counting signals by Filter-based radiodetection technology.Data from the assay component NVS_GPCR_rTRH was analyzed into 1 assay endpoint. This assay endpoint, NVS_GPCR_rTRH, was analyzed in the positive analysis fitting direction relative to DMSO as the negative control and baseline of activity. Using a type of binding reporter, loss-of-signal activity can be used to understand changes in the binding as they relate to the gene Trhr. Furthermore, this assay endpoint can be referred to as a primary readout, because the performed assay has only produced 1 assay endpoint. To generalize the intended target to other relatable targets, this assay endpoint is annotated to the gpcr intended target family, where the subfamily is rhodopsin-like receptor.
# Binding assays used specific radioligands (tritiated, iodinated) with non-radioactive competitive displacement ligands in agonist or antagonist protocols (as indicated) and various reference compounds and inhibitors to titrate specific binding to receptors and transporters. Most enzyme assays (CYPs, kinases, phosphatases, proteases, HDACs) used recombinant protein and specific substrates (fluorescence mostly, some colorimetric and radioactive) and inhibitors, followed by a biochemical separation of substrate and product. All assays for the biochemical HTS were initially run in duplicate at a single concentration (10 uM for CYP450 assays and 25 uM for all others). […] Each assay was run with positive and negative controls, and concurrent controls on every plate. The follow-up (secondary) screen tested active chemical-pairs in concentration series, as well as a few additional assays not tested in the primary screen, some selected negative inactives, and several cases re-run in the concentration series for confirmatory purposes.
# Chain of rat Thyrotropin Releasing Hormone Receptor (TRH), Trhr (gene 25570) (Q01717 whole entry, looked up): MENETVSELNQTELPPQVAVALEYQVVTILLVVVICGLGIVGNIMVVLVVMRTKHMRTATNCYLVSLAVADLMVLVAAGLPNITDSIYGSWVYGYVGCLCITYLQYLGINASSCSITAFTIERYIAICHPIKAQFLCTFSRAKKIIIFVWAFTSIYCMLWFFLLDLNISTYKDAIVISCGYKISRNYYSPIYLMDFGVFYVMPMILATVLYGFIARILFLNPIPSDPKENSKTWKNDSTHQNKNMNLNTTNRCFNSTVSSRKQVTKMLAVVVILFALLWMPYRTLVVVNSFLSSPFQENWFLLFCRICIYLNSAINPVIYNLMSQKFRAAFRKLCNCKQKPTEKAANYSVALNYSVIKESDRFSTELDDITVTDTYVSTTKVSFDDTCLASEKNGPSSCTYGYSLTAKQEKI
Compound,AC50,outcome
O=C(NS(=O)(=O)/C=C/c1ccccc1)c1ccc(F)cc1Cl,2.5 nM (active),–
Cc1[nH]cnc1C[C@H]1CCc2c(C)c3ccccc3n2C1=O,–,inactive
COc1ccc(-n2nc(C(F)F)cc2-c2ccc(S(C)=O)cc2)cc1 (stereo not drawn),–,inactive
CCOC(=O)CC(CC(=O)OCC)(OC(C)=O)C(=O)OCC,–,inactive
